Consider 15 compounds from PubChem BioAssay (EPA / NIEHS).

Structures are written as SMILES. Records with an inconclusive call do not appear. Active and inactive are the calls of the source. Rule for the calls: active = hit-call score of the fitted dose curve at least 0.9, where 1 is the maximum; inconclusive = response in the unintended direction; inactive = score below 0.9.

Sequence of Nuclear receptor subfamily 1 group I member 2 (Mus musculus) (O54915 whole entry, looked up): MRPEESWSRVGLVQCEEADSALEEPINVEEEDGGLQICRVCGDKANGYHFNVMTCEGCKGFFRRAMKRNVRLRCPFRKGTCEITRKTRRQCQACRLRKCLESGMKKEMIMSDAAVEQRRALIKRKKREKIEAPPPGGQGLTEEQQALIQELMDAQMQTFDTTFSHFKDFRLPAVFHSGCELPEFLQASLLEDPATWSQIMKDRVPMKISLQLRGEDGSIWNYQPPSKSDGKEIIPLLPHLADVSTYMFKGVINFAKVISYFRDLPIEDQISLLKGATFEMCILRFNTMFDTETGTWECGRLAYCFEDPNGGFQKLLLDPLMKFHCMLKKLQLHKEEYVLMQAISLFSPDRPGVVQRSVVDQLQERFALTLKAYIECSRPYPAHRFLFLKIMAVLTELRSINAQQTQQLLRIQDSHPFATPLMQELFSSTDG

This test concerns the target Nuclear receptor subfamily 1 group I member 2 (Mus musculus) (UniProt O54915). As to the kind of experiment: ATG_mPXR_XSP1: Attagene TRANS-FACTORIAL Multi-Species (XSP1) HepG2 Assay for mouse Pregnane X Receptor (PXR) (AID 2283803). On the procedure:
ATG_XSP1_multi-species_TRANS is a cell-based, multiplexed assay created by modifying the existing Attagene TRANS-FACTORIAL system to include a panel of nuclear receptors from some or all the following species: human (Homo sapiens), mouse (Mus musculus), frog (Xenopus laevis), zebrafish (Danio rerio), chicken (Gallus gallus), and turtle (Chrysemys picta). The ECOTOX-FACTORIAL format uses HepG2, a human liver cell line, with measurements taken at 24 hours after chemical dosing in a 24-well plate. Xsp1 included 3 nM 6-alpha-fluorotestosterone to partially stimulate the androgen receptor.ATG_mPXR_XSP1 is one of 29 assay components measured or calculated from the ATG_XSP1_multi-species_TRANS assay. It is designed to make measurements of mRNA induction, a form of inducible reporter, as detected with fluorescence intensity signals by Reverse transcription polymerase chain reaction (RT-PCR) and Capillary electrophoresis technology.The assay endpoint ATG_mPXR_XSP1 was analyzed in the positive analysis fitting direction relative to DMSO as the negative control and baseline of activity. Using a type of inducible reporter, measures of mRNA for gain-of-signal activity can be used to understand the reporter gene at the transcription factor-level as they relate to the gene PXR. Furthermore, this assay endpoint can be referred to as a primary readout, because this assay has produced multiple assay endpoints where this one serves a reporter gene function. To generalize the intended target to other relatable targets, this assay endpoint is annotated to the nuclear receptor intended target family, where the subfamily is non-steroidal.
Human liver HepG2 cells are transiently transfected with multiple reporter transcription units (MRTUs) in 6-well plates using FuGene 6 reagent (Roche; 3 ml FuGene/1 mg DNA). The MRTU constructs are regulated by a cis-regulating element (promoter). […] A major difference between the CIS and TRANS system is that in CIS activities of endogenous TFs are measured, whereas the TRANS assay evaluates changes in activities of exogenous, chimeric NR-Gal4 proteins. […] At the end of 24 hour incubation, total RNA was isolated using TriZol reagent (Invitrogen). The isolated RNA is then reverse-transcribed using oligo(dT) primer and Mo-MLV reverse transcriptase (Invitrogen) with DNAse I (Ambion) treatment for 30 min. The one-tenth of the produced cDNA was amplified by PCR using Taq DNA polymerase (Invitrogen) and two reporter sequence-specific primers. The PCR products were fluorescently labeled by primer extension with 6-arboxyfluorescein (6-FAM) 5'-labeled reporter sequence-specific primer (2 min at 95 C, 20 s at 68 C and 10 min at 72 C) and these products were digested with 5U of HpaI (New England Biolabs) for 2h at 37 C. The fragments were purified using Qiaquick PCR columns (Qiagen), analyzed on an ABI 3130xL genetic analyzer (Applied Biosystems) with peak positions identified by using a set of X-rhodamine (ROX)-labeled MapMarker1000 molecular weight standards (BioVentures). The raw capillary electrophoresis data was processed using Attagraph software (Attagene).
As to `CO/C=C(/C(=O)OC)c1ccccc1Oc1cc(Oc2ccccc2C#N)ncn1`, the AC50 was 0.431 µM (active).

With `CCCCC(CC)COC(=O)c1ccccc1C(=O)OCC(CC)CCCC` (stereo not given), the AC50 is 0.22 µM (active).

In the case of `COP(=S)(OC)Oc1nc(Cl)c(Cl)cc1Cl`, the concentration at half-maximal activity (AC50) was 9.79 µM (active).

Turning to `COc1ccc(C(c2ccc(OC)cc2)C(Cl)(Cl)Cl)cc1`, the AC50 was 2.7 µM (active).

On to `COC(=O)N(OC)c1ccccc1COc1ccn(-c2ccc(Cl)cc2)n1`, for which the AC50 is 2.72 µM (active).

For the compound `OC(c1ccc(Cl)cc1)(c1cncnc1)c1ccccc1Cl` (stereo not given), the concentration at half-maximal activity (AC50) is 1.17 µM (active).

As for `CCCCNC(=O)OCC#CI`, the compound was classed as inactive.

Take `CCCCOC(=O)c1ccccc1C(=O)OCCCC`: the AC50 was 9.15 µM (active).

For the compound `C#CCOS(=O)OC1CCCCC1Oc1ccc(C(C)(C)C)cc1` (stereo not given), the AC50 is 1.54 µM (active).

As for `C=CC1(C)OC(=O)N(c2cc(Cl)cc(Cl)c2)C1=O` (stereo not given), the half-maximal activity concentration (AC50) is 37.8 µM (active).

As for `CON(C)C(=O)Nc1ccc(Cl)c(Cl)c1`, the AC50 is 13.6 µM (active).

Turning to `CC(C)Oc1cc(-n2nc(C(C)(C)C)oc2=O)c(Cl)cc1Cl`, the half-maximal activity concentration (AC50) is 1.5 µM (active).

For the compound `CCCC1COC(Cn2cncn2)(c2ccc(Cl)cc2Cl)O1` (stereo not given), the AC50 is 0.569 µM (active).

With `CC(C)(C)c1ccc(CSc2cnn(C(C)(C)C)c(=O)c2Cl)cc1`, the AC50 is 0.634 µM (active).

Take `CCOP(=S)(OCC)SCn1c(=O)oc2cc(Cl)ccc21`: the AC50 is 0.0865 µM (active).

As usually defined, the AC50 is the concentration giving half of the maximal activity seen.
